According to PubChem BioAssay AID1159580 (chemical genetic matrix, 2015):
Hit rate of the full screen: of about 5,500 compounds, about 2,000 (36%) were called active. Roughly 18% stayed inconclusive and do not appear here. Rule as the data show it: active = normalized growth mostly below about 0.91 (no sharp cut-off); inconclusive = no clear call, values can overlap the other calls; inactive = mostly above about 0.92. This is one part of the list.

Experiment: chemical genetic growth profiling, strain panel (AID 1159580);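 also: tested at 20 µM; growth read once vehicle control cultures reached saturation at 30 °C; 1 = growth at the plate median or of vehicle wells; lower values mean less growth of the strain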
Settings: S. cerevisiae deletion strains, growth OD

Measured: normalized growth

COC(=O)C1=COC(OC2OC(CO)C(O)C(O)C2O)C2C(C)CC(=O)C12 (configuration not stated)
inactive: locus YAL021C, strain ccr4, hits give low values 1.03 | locus YAL026C, strain drs2, hits give low values 1.02 | locus YAL030W, strain snc1, hits give low values 1.03 | locus YBL061C, strain skt5, hits give low values 1.02 | locus YBR009C, strain hhf1, hits give low values 1.01 | locus YBR023C, strain chs3, hits give low values 1.03 | locus YBR171W, strain sec66, hits give low values 1.04 | locus YBR231C, strain swc5, hits give low values 1.04 | locus YBR279W, strain paf1, hits give low values 1.03 | locus YCL011C, strain gbp2, hits give low values 1.03 | locus YCL016C, strain dcc1, hits give low values 1.02 | locus YCL061C, strain MRC1, hits give low values 1.03 | locus YCL069W, strain vba3, hits give low values 1.03 | locus YCR088W, strain abp1, hits give low values 1.03 | locus YDL005C, strain med2, hits give low values 1.04 | locus YDL040C, strain nat1, hits give low values 1.03 | locus YDR001C, strain nth1, hits give low values 1.03 | locus YDR069C, strain doa4, hits give low values 1.02 | locus YDR137W, strain rgp1, hits give low values 1.07 | locus YDR159W, strain sac3, hits give low values 1.01 | locus YDR195W, strain ref2 1.02 | locus YDR297W, strain sur2, hits give low values 1.02 | locus YDR334W, strain swr1, hits give low values 1.03 | locus YDR335W, strain msn5, hits give low values 1.03 | locus YDR392W, strain spt3, hits give low values 0.935 | locus YEL003W, strain gim4, hits give low values 1.03 | locus YEL037C, strain rad23, hits give low values 1.02 | locus YEL061C, strain CIN8 (second series), hits give low values 1.03 | locus YER015W, strain faa2, hits give low values 1.04 | locus YER016W, strain bim1, hits give low values 1.04 | locus YER111C, strain swi4, hits give low values 1.03 | locus YER155C, strain BEM2 (second series), hits give low values 1.02 | locus YFR010W, strain ubp6, hits give low values 1.03 | locus YGL167C, strain pmr1, hits give low values 1.03 | locus YGL173C, strain kem1, hits give low values 1.03 | locus YGL227W, strain vid30, hits give low values 1.03 | locus YGL240W, strain doc1, hits give low values 1.02 | locus YGL253W, strain hxk2, hits give low values 1.05 | locus YHR013C, strain ard1, hits give low values 1.07 | locus YHR027C, strain rpn1, hits give low values 1.03 | locus YHR142W, strain chs7, hits give low values 1.04 | locus YJL092W, strain hpr5, hits give low values 1.03 | locus YJL095W, strain BCK1 (second series), hits give low values 1.03 | locus YJL115W, strain asf1, hits give low values 1.02 | locus YJL129C, strain trk1, hits give low values 1.06 | locus YJL154C, strain vps35, hits give low values 1.02 | locus YJL164C, strain tpk1, hits give low values 1.01 | locus YJL166W, strain qcr8, hits give low values 1.05 | locus YJL187C, strain SWE1, hits give low values 1.04 | locus YKL160W, strain elf1, hits give low values 1.04 | locus YKR026C, strain gcn3, hits give low values 1.03 | locus YKR091W, strain srl3, hits give low values 1.02 | locus YLL001W, strain dnm1, hits give low values 1.05 | locus YLL026W, hits give low values 1.02 | locus YLL041C, strain sdh2, hits give low values 1.02 | locus YLR027C, strain aat2, hits give low values 1.02 | locus YLR221C, strain rsa3, hits give low values 1.03 | locus YLR258W, strain gsy2, hits give low values 1.01 | locus YLR262C, strain YPT6 (second series), hits give low values 1.05 | locus YLR320W, strain mms22, hits give low values 1.04 | locus YLR342W, strain FKS1, hits give low values 1.03 | locus YLR357W, strain rsc2, hits give low values 1.05 | locus YLR370C, strain arc18, hits give low values 1.03 | locus YLR384C, strain iki3, hits give low values 1.02 | locus YML120C, strain ndi1, hits give low values 1.03 | locus YMR058W, strain fet3, hits give low values 1.03 | locus YMR125W, strain sto1, hits give low values 1.04 | locus YMR129W, hits give low values 1.03 | locus YMR205C, strain PFK2, hits give low values 1.05 | locus YMR231W, strain pep5, hits give low values 1.03 | locus YNL071W, strain lat1, hits give low values 1.04 | locus YNL209W, strain ssb2, hits give low values 1.02 | locus YNL248C, strain rpa49, hits give low values 1.06 | locus YNL322C, strain KRE1 (second series), hits give low values 1.03 | locus YNR049C, strain mso1, hits give low values 1.02 | locus YOR001W, strain rrp6, hits give low values 0.987 | locus YOR070C, strain gyp1, hits give low values 1.02 | locus YOR080W, strain dia2, hits give low values 1.02 | locus YOR083W, strain WHI5, hits give low values 1.04 | locus YOR106W, strain vam3, hits give low values 1.09 | locus YOR265W, strain rbl2, hits give low values 1.01 | locus YOR270C, strain vph1, hits give low values 1.11 | locus YOR290C, strain snf2, hits give low values 1.03 | locus YPL051W, strain arl3, hits give low values 1.04 | locus YPL078C, strain atp4, hits give low values 1.06 | locus YPL106C, strain sse1, hits give low values 1.01 | locus YPL240C, strain hsp82, hits give low values 1.02
